The AC50 is the concentration giving half of the maximal activity seen.

Screen size: about 16,000 compounds; about 2,600 (16%) were called active. Inconclusive results (about 20%) are left out. Only a sample is shown. A number with no mark means an inactive call. Calls follow the shape of the dose curve; as a rule, active = well fitted curve in the direction sought with a large enough effect; inconclusive = small, poorly fitted or top-dose-only effect, or effect the other way; inactive = no such curve, though single readings can be large or run the other way.
% is scaled to controls: 0 for no effect and ±100 for the full control effect.

In this test the target is Cytochrome P450 2D6 (Homo sapiens) (UniProt P10635). Put plainly: Cytochrome panel assay with activity outcomes. The note with it: recombinant CYP, pro-luciferin dealkylation, luminescence, p450-cyp2d6; series mostly up to 57.1 µM; activity, negative = inhibition: at the top concentration.
Sequence of Cytochrome P450 2D6 (Homo sapiens) (P10635 whole entry, looked up): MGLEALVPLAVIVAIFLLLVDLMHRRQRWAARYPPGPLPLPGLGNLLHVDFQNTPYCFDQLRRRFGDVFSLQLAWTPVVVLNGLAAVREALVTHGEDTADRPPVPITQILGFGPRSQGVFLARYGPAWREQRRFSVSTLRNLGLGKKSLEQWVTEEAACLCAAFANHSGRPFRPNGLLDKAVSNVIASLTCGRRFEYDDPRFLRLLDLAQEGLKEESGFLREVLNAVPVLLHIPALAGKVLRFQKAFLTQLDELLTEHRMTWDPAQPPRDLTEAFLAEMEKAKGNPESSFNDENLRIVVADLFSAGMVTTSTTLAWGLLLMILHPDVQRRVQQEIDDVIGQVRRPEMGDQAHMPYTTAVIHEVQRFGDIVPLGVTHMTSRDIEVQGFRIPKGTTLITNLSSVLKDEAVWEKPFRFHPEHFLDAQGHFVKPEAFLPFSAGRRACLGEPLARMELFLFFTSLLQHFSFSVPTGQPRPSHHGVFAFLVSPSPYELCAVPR
Consider `COc1ccccc1C1=NOC(COC(=O)c2ccc3ccccc3n2)C1` (configuration not stated), for which the “activity, negative = inhibition” value is -15.5%.
For the compound `CC(C)(C=O)Cc1cc(C(C)(C)C)c(O)c(C(C)(C)C)c1`, the AC50 is 25.1 µM (active).
Same read-out and setting: as for `O=C(N/N=C/c1c[nH]c2ccc(Br)cc12)c1ccn(Cc2ccc(Cl)cc2)n1`, the figure is 12.6 µM (active).
With `CCn1c(COc2ccc(C)cc2)nnc1SCc1ccc(C#N)cc1`, the “activity, negative = inhibition” value was -22.7%.
Turning to `Cc1noc(C)c1C(=O)N1CCC2(CCN(Cc3ccccc3)CC2)CC1`, the “activity, negative = inhibition” value was -1.81%.
Same read-out and setting: as for `CCCCn1c(SCc2c(C)noc2C)nc2cc(S(N)(=O)=O)ccc21`, the figure is -5%; as for `C/C(=N\n1nnnc1Nc1ccccc1)c1ccc(N)cc1`, 2.96%; as for `CSc1ccc(NC(=O)Nc2cc(C)ccn2)cc1`, -10.4% [at 11.4 µM].
Same read-out and setting: as for `Cc1ccc(S(=O)(=O)N2CCC(C(=O)NCCCOC(C)C)CC2)cc1`, the figure is 0.448%.
Turning to `CN(C(=O)C(Cl)Cl)c1ccc(OC(=O)c2ccco2)cc1`, the activity, negative = inhibition is -8.43% [at 25.6 µM].
Same read-out and setting: next, `N#CCCn1nnc2ccccc21`: -4.37%; `Cc1cc(C)cc(N(C(=O)c2ccccn2)C(C(=O)NC2CCCCC2)c2cccs2)c1` (configuration not stated): -12.5%; `COc1cccc(-c2cc(C(=O)N/N=C/c3ccc(OC)c(COC(C)=O)c3)c3ccccc3n2)c1`: 32%.
Still for that read-out and setting: next, `O=C1CC(c2ccc(F)cc2)Cc2nc(NCC3CCCO3)ncc21` (configuration not stated): -15.2%; `CSc1nc(C)c2c(n1)N(c1ccc(C(C)C)cc1)CC2`: -7.45%.
Turning to `COC(=O)c1[nH]c2ccc(Br)cc2c1NC(=O)CN1CCCc2ccccc21`, the “activity, negative = inhibition” value was -30%.
As for `N#C/C(=C\c1ccc(O)c(O)c1)C(=O)OCCc1cccs1`, the concentration at half-maximal activity (AC50) was 12.6 µM (active).
For `CC(=O)N1CCC(=O)N(C(C)C)c2ccccc21`, the AC50 is 3.16 µM (active).
On to `N#Cc1c(-c2ccccc2)nc(-c2ccccc2)[nH]c1=O`, for which the “activity, negative = inhibition” value is 8.25%.
As to `Cc1cc(C)n(-c2nc3ccccc3c(=O)n2OCc2ccc(Cl)cc2)n1`, the “activity, negative = inhibition” value is -58.9%.
With `Cc1ccc(CNC(=O)C2CCC(=O)N2C2CCCCC2)cc1` (configuration not stated), the “activity, negative = inhibition” value was -21.6%.
Still for that read-out and setting: as for `O=S1(=O)OC(c2ccc(O)cc2)(c2ccc(O)cc2)c2ccccc21`, the figure is 12.2% [at 11.4 µM].
Regarding `Oc1ccc(-c2nc(-c3ccc(F)cc3)c(-c3ccncc3)[nH]2)cc1`, the half-maximal activity concentration (AC50) is 5.01 µM (active).
In the case of `Cc1cc([N+](=O)[O-])ccc1NCc1ccccc1`, the half-maximal activity concentration (AC50) is 15.8 µM (active).
Consider `CCOc1ccc(N/N=C(/C#N)C(N)=O)cc1`, for which the “activity, negative = inhibition” value was -4.83%.
On the same count and under the same terms, as for `CC(C)C1NC(=S)N(Cc2ccccc2)C1=O` (configuration not stated), the figure is 10%; as for `O=S(=O)(O)c1cc(O)c2c(N=Cc3ccccc3O)cc(S(=O)(=O)O)cc2c1`, -8.82% [at 11.4 µM].
The same measure, in the same setting: next, `CCCn1nnc(NC(=O)Cc2ccccc2)n1`: -9.5%; `Cc1cc(O)c(C(C)C)cc1NC(=O)Nc1cccc2ccccc12`: -5.76% [at 11.4 µM].
Regarding `CC(NC(=O)CN1CCCC1)C12CC3CC(CC(C3)C1)C2` (configuration not stated), the “activity, negative = inhibition” value is -17.4%.
On to `COc1ccccc1NC(=O)Cn1cncc1-c1ccc([N+](=O)[O-])cc1`, for which the “activity, negative = inhibition” value is -5.83%.
For `COc1ncc2nc(-c3ccccc3)c(=O)n(-c3ccccc3)c2n1`, the “activity, negative = inhibition” value is -11.6%.
Turning to `COc1ccc(N2CCN(C(=N)/C(C(C)=O)=C(\C)O)CC2)cc1`, the “activity, negative = inhibition” value was -2.81%.
On the same count and under the same terms, as for `COc1ccc(C/C(N)=N/OC(=O)Cc2ccccc2)cc1OC`, the figure is -9.36%.
`O=C(CCNS(=O)(=O)c1cccs1)N1CCc2ccccc2C1`: the AC50 is 12.6 µM (active).
On to `Cc1ccc(SCc2ccc(C(=O)NCc3ccncc3)cc2)cc1`, for which the concentration at half-maximal activity (AC50) was 0.0447 µM (active).
`CN(Cc1ccco1)c1nc(-c2ccccc2C(F)(F)F)nc2ccccc12`: the half-maximal activity concentration (AC50) was 7.94 µM (active).
Consider `Cc1noc(C)c1-c1nc(Nc2ccccc2)c2ccccc2n1`, for which the “activity, negative = inhibition” value was 6.91%.
Still for that read-out and setting: next, `CC(=O)NC1(c2cccc(F)c2)CCN(CC(=O)NC(C)C)CC1`: 18.6%.
Same read-out and setting: as for `CCC1CC(CSc2ncn[nH]2)OC1=O` (configuration not stated), the figure is 22.7%; as for `O=C(O)CCCCCNC(=O)c1ccncc1`, -0.821%; as for `CCNc1ncc2nc(C)c(=O)n(C3CC3)c2n1`, -2.63%.
Turning to `COc1ccc(NC(=O)CSc2nnc(Cc3cccn3C)n2CCc2ccccc2)c(OC)c1`, the half-maximal activity concentration (AC50) is 3.98 µM (active).
Still for that read-out and setting: next, `COCCNc1nc(-c2ccccc2CN(C)C)nc2ccccc12`: 12.6 µM (active).
Turning to `CC(=NC1CCCCC1)c1ccccc1O`, the activity, negative = inhibition is -7.44% [at 11.4 µM].
Still for that read-out and setting: as for `COc1ccc(N2CCN(c3nc(Nc4ccc(F)cc4)nc(OC)n3)CC2)cc1`, the figure is 0.148%.
As for `COc1ccc(C(=O)N2CCC[C@@]3(CCN(c4cccc(-c5ccccc5)c4)C3)C2)cc1`, the “activity, negative = inhibition” value was -6.88%.
